# Test results reported in PubChem BioAssay (NCI).
# Values joined by “and” are separate entries in the source; they are usually repeats but may differ in a detail not shown here. Equal values may be shown once. This is part of a sample that, as a whole, favours compounds with a hit. Of some 83,000 tested, about 20% had one in any assay.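 Results are percent growth after 48 hours of single-concentration exposure. 100 means growth as in untreated cells, lower positive values show inhibition; negative values down to -100 show cell death.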 Active and inactive are the calls of the source. How the source made its calls: active means growth percent below 10; inactive means the rest.
# System: HL-60(TB) leukemia
# Test: NCI-60 one-dose screen, 48 h (100 = growth as untreated, 0 = no growth, -100 = all killed)
# Details: 10 µM unless noted
row,SMILES,growth
1,CCN(CC)CC(=O)Nc1c(C)cc(C(=O)NN)cc1C,65.2% (inactive)
2,O=C(N/N=C/c1ccc(Cl)cc1Cl)c1ccccc1Nc1cccc(C(F)(F)F)c1,85.7% (inactive)
3,COc1ccc2c(c1)[nH]c(=O)c1c3cc(OC)c(OC)cc3cn21,-18.9% (active)
4,COc1ccc(/C(C)=C(/c2ccc(OCCCN(C)C)cc2)c2ccc(OC(=O)Cc3ccccc3)cc2)cc1,72% (inactive)
5,COC(=O)/C=C/c1cc(O)c2oc(-c3ccc(O)c(O)c3)c(C(=O)OC)c2c1,6.46% (active)
6,Clc1ccc(/C=C/c2ccc3ccccc3n2)cc1,-14.2% (active) and 77.3% (inactive) and 60.8% (inactive)
7,CC/C(=C(/c1ccc(Cl)cc1)c1ccc(OCCN2CCCC2)cc1)c1ccc(OC)cc1,65.1% (inactive)
8,NC(N)=Nc1nc2ccccc2o1,124% (inactive)
9,COc1ccc(OC)c(/C=C2\COc3ccc(O)cc3C2=O)c1,82.2% (inactive)
10,Cc1cc(CC(=O)O)n(C)c1C(=O)c1ccc(Cl)cc1,105% (inactive)
11,Nc1ncnc2c1C(c1ccccc1)c1ccc3ccccc3c1O2 (centres undefined),82.4% (inactive)
12,CN1CCC(CN2c3ccccc3Sc3ccccc32)C1 (centres undefined),63.9% (inactive)
13,COc1ccc(OC)c(/C=C2\Oc3cc(OCCN4CCC(Cc5ccccc5)CC4)ccc3C2=O)c1,98.2% (inactive)
14,N#Cc1c(-c2ccc(C(F)(F)F)cc2)cc(NCC2CCS(=O)(=O)CC2)n2c1nc1ccccc12,88.5% (inactive)
15,N=C(N)c1ccc(-c2ccc(-c3cc(Cl)cc(Cl)c3)o2)o1,-64% (active)
16,COc1cccc(CNc2ncnc3c2ncn3C2OC(CO)C(O)C2O)c1O (centres undefined),-47% (active)
17,C=C(C)[C@@H]1CC[C@]2(C(=O)N3CCN(C)CC3)CC[C@]3(C)[C@H](CC[C@@H]4[C@@]5(C)CC(=C/c6ccncc6)/C(=N/O)C(C)(C)[C@@H]5CC[C@]43C)[C@@H]12,40.4% (inactive)
18,c1csc([C@@H]2C[C@@H]3Cc4ccc5ccccc5c4N2O3)c1,104% (inactive)
19,O=C(O)c1cc(=O)[nH]c(=O)[nH]1,109% (inactive) and 106% (inactive)
20,CC1=C/C(O)CC(=O)Cc2nc(co2)C(=O)N2CCC=C2C(=O)OC(C(C)C)C(C)/C=C\C(=O)NC/C=C\1 (centres undefined),56.4% (inactive)

row,SMILES,growth
1,O=S(=O)(Nc1ccc(NS(=O)(=O)c2ccccc2)c(Cl)c1)c1ccccc1,78.4% (inactive)
2,CC1=CC(O)C2CC1C2(C)C (centres undefined),100% (inactive) and 73.7% (inactive)
3,O=C(CCc1nnc(CN(c2ccccc2)c2ccccc2)o1)c1nc2ccccc2[nH]1,84.1% (inactive)
4,O=C(/C=C/c1ccc(Cl)s1)c1ccc(Cl)s1,119% (inactive) and 111% (inactive)
5,O=Nc1c(O)ccc2ccccc12.O=Nc1c(O)ccc2ccccc12.O=Nc1c([O-])ccc2ccccc12.[Fe+3],105% (inactive)
6,CC1=CCC2CC1C2(C)C (centres undefined),105% (inactive) and 92.9% (inactive)
7,CS(=O)(=O)Nc1cc(-c2ccc3ncnc(Nc4ccc5c(cnn5Cc5cccc(F)c5)c4)c3c2)cnc1Cl,-23.9% (active)
8,Nc1ccccc1SC(CC(=O)c1ccccc1)c1c(Cl)cccc1Cl (centres undefined),54.8% (inactive)
9,Cc1nc2c(=O)[nH]c(=S)[nH]c2[nH]c1=O,75.3% (inactive) and 96.3% (inactive)
10,O=c1c2c([nH]c3ccccc13)CCCC2,97.6% (inactive) and 5.42% (active)
11,COc1ccc(C2CC(c3cccc(OC)c3)=NN2C(=O)c2cc(OC)c(OC)c(OC)c2)cc1 (centres undefined),-44.1% (active)
12,O=C(c1ccc(Cl)cc1)N1CCN(c2ccnc3cc(Cl)ccc23)CC1,102% (inactive)
13,CC(C)(C)n1cc(-c2ccnc(NCCCNS(=O)(=O)c3ccccc3)c2)c(-c2ccccc2)n1,38.5% (inactive)
14,CSc1nc2c(c(=O)[nH]1)N=C1c3ccccc3C(=O)C1C(c1ccccc1)N2 (centres undefined),-34.8% (active)
15,N=C(N)c1ccc(-c2ccc(-c3cncc4ccccc34)s2)cc1F,-45.5% (active)
16,[B-][N+](CC)(CC)c1ccccc1,45.6% (inactive)
17,C/C(=C\c1ccccc1)c1ccccn1,70.9% (inactive)
18,Nc1nc(N)nc(NCc2ccccc2)n1,98.6% (inactive)
19,CC(C)Cc1ccc(C(C)C(=O)NCc2ccc(Cn3c(=O)sn(CCCCl)c3=O)cc2)cc1 (centres undefined),102% (inactive) and -23.6% (active)
